# Only some compounds are listed: those with a hit (about 7.5% of all), similar ones and a draw of the others.
# FMDV inh – High Throughput Screening for Foot and Mouth Disease Virus Antivirals; FMDV antiviral cell-based qHTS; Potency, µM (top dose mostly 57.9 µM), for the others: at the highest dose activity change, negative = inhibition, usual class: inhibitors; 410,000 tested, 1.2% active; AID 1159524, 2015; calls by dose curve; tested in HEK293T cells; note: read-out not given here; potency is the fitted concentration of half-maximal effect; nearly all actives have a fitted effect of over 45% in size
# FBPA Giardia inh – qHTS Assay for Inhibitors of Fructose-1,6-bisphosphate Aldolase from Giardia Lamblia | A8B2U2 | purified Giardia FBPA | Potency, µM (highest dose often 59.6 µM), for the others: top-dose activity, negative = inhibition, actives largely listed as inhibitors | 290,000 tested, 0.71% active | AID 2451, 2010; note: potency is the fitted concentration of half-maximal effect; nearly all actives have a fitted effect of over 55% in size
# Target sequence (A8B2U2 whole entry, looked up): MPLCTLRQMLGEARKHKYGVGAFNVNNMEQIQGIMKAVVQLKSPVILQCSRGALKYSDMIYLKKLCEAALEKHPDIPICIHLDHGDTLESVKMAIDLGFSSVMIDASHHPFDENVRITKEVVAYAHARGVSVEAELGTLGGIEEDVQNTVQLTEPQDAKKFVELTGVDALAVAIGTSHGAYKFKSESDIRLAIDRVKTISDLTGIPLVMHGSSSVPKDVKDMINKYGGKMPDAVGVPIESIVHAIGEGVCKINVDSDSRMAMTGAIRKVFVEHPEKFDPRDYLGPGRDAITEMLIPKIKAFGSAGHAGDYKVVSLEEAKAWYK
#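 Giardia FBPA (40 nM reagent) was preincubated 10 min at RT with compound (up to 57.5 uM final), then substrate plus GAPDH/TPI/NAD/arsenate coupling system with diaphorase/resazurin was added; resorufin fluorescence (525/598 nm) was read after 20 min.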
# HCV inhibitor – qHTS Assay for Inhibitors of Hepatitis C Virus (HCV); Potency, µM (top dose mostly 41.8 µM), for the others: top-dose activity change, negative = inhibition, most hits filed as inhibitors; 340,000 tested, 3.4% active; Huh7.5.1 HCVcc-Cre infection, luciferase reporter, 44 h; note: potency is the fitted concentration of half-maximal effect
#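 Cells seeded at 1,000/well and cultured 4 h, then compounds added followed by HCVcc-Cre virus (~0.5 moi). After 44 h further culture, luciferase substrate was added, plates held 15 min at room temperature, and luminescence read for 15 sec.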
# VACV Venus inh – qHTS for Stage-Specific Inhibitors of Vaccinia Orthopoxvirus: Venus Reporter Primary qHTS; AID 720580, 2013; Potency, µM (doses to about 36.5 µM), without a hit: top-dose activity change, negative = inhibition, actives largely listed as inhibitors; 330,000 tested, 0.46% active; Vaccinia virus Venus reporter expression, fluorescence; calls by dose curve; tested in A549 cells; note: potency is the fitted concentration of half-maximal effect; nearly all actives have a fitted effect of over 30% in size
# VACV mCherry inh – qHTS for Stage-Specific Inhibitors of Vaccinia Orthopoxvirus: mCherry Reporter Primary qHTS | 310,000 tested, 0.63% active | Potency, µM (doses to about 36.5 µM), for the others: top-dose activity change, negative = inhibition, actives largely listed as inhibitors | AID 720579, 2013 | Vaccinia virus mCherry reporter infection, fluorescence; calls by dose curve; tested in A549 cells; note: potency is the fitted concentration of half-maximal effect; nearly all actives have a fitted effect of over 35% in size
# HCMV inh – qHTS Assay for inhibitors of the human cytomegalovirus (HCMV). HFF cells, HCMV-luciferase reporter, 72 h; hits give low values. activity change, negative = inhibition, % at 57.5 µM. 410,000 tested, 4.5% active; in the data active = activity change below about -60%; inconclusive = no clear call, values can overlap the other calls; inactive = above about -39%
#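 Inhibition of viral replication was scored as loss of reporter luminescence in HFFs infected with HCMV-luciferase (MOI 1 PFU/cell) for 72 h; compounds tested at 2 doses, normalized to buffer and Salinomycin controls.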
# Numbers without * were called inactive; i = inactive; u = inconclusive; x = no result given; ! = repeats disagree; [ ] = remark or other dose. Unless noted, calls come from the whole dose curve; as a rule, active = well fitted curve in the direction sought with a large enough effect; inconclusive = small, poorly fitted or top-dose-only effect, or another doubt; inactive = no such curve, though single readings can be large; an effect the other way counts as inactive or inconclusive. % is set by controls: 0 for no effect and ±100 for the full control effect.
SMILES,FMDV inh,FBPA Giardia inh,HCV inhibitor,VACV Venus inh,VACV mCherry inh,HCMV inh
COCCNC(=O)C(=O)Nc1cccc(Br)c1,x,0%,-7%,-8%,-6%,-14
CC(C)CCOc1ccc(Oc2nc(N(C)C)nc(N(C)C)n2)nn1,-15%,x,x,-21%,-21%,129
c1cc2cc(CNc3nc(NCC4CC4)nc4ccsc34)ccc2o1,u,x,x,-19%,u,-74*
O=C1C=C(c2c(O)ccc3ccccc23)c2ccccc2C1=O,22µM*,x,u,11µM*,10µM*,-97*
Cc1noc(C)c1S(=O)(=O)N(C)C[C@@H]1OCc2cn(nn2)CCCC(=O)N([C@H](C)CO)C[C@H]1C,x,x,x,x,x,-14
CC(C)n1c(=S)[nH]c2cc(Cl)ccc21,-12%,-15%,3%,x,x,-72*
CC1Nc2ncnc(N3CCN(c4ccccc4)CC3)c2N(Cc2ccc(Br)cc2)C1=O (stereo not given),-23%,x,u,u,7.1µM*,27
CC(C(=O)c1ccccc1)[n+]1cccc(Cl)c1 (stereo not given),x,x,x,u,-19%,x
CC1CCN(c2ncnc3c2nnn3C)CC1,-13%,x,x,-11%,i,0
COc1ccccc1CNc1nc(NCc2ccc3occc3c2)c2sccc2n1,25µM*,x,x,-8%,i,u
O=C(Cn1ccccc1=O)NCc1ccc(F)cc1,15%,-27%,-1%,-9%,i,-21
CCCOc1ccc(C(=O)NNC(=O)CCNC(=O)c2ccco2)cc1OC,-16%,x,13%,-3%,-11%,-22
COc1ccc(-n2ncc3c2CC(C)(C)CC3NC(=O)c2cnc(C)cn2)cc1 (stereo not given),-15%,11%,-1%,x,x,-64*
CNCC[C@@H](Oc1ccc(C(F)(F)F)cc1)c1ccccc1,-18%,2%,7.9µM*,-12%,0%,-23
Cc1cc(/C=C(\C#N)c2nc3ccccc3[nH]2)c(C)n1C,2%,-3%,u,-27%,-21%,74
Cc1ccc(S(=O)(=O)Nc2ccc3c(c2)C(=O)N([C@@H](C)CO)C[C@@H](C)[C@@H](CN(C)C(=O)NC2CCCCC2)OCCCC[C@H](C)O3)cc1,1%,x,x,-11%,-5%,-4
CC(C)Cn1cnc2c(SCCc3ccccc3)nc(N)nc21,22%,x,u,0%,-7%,18
O=c1c2ccccc2nc(-c2ccco2)n1/N=C/c1ccccc1O,-2%,-6%,4%,u,x,u
CCn1c(SCC(=O)NC2CCCC2)nnc1C(C)NC(=O)c1ccccc1F (stereo not given),-1%,x,6%,-1%,-12%,-23
COc1ccc(C(=O)c2c(C(F)(F)F)oc3c2C(=O)c2ccccc2C3=O)cc1OC,10µM*,u,u,5.6µM*,x,-103*
COc1cc(OC)cc(-c2cc3c(Nc4cccc(O)c4)nccc3[nH]2)c1,x,x,x,x,x,25
CCOC(=O)c1cnc(SCc2nc(N)nc(Nc3ccccc3)n2)nc1N,u,-1%,u,-17%,-7%,-82*
Cc1ccccc1C(=O)Nc1ccc(C(=O)OCc2cc(=O)n3c4c(sc3n2)CCCC4)cc1,-15%,x,x,-16%,i,-30
CN(CCc1ccccc1)C(=O)c1ccc(NC(=O)Cc2ccc(NC(=O)C3CCCN(C(=O)C4CCCC4)C3)cc2)cc1 (stereo not given),u,x,u,u,u,-68*
COc1cc(Br)c(CC(=O)NO)cc1OC,x,x,x,-13%,-24%,x
SMILES,FMDV inh,FBPA Giardia inh,HCV inhibitor,VACV Venus inh,VACV mCherry inh,HCMV inh
CN(C)c1ccc(/C=C/c2ccnc3ccccc23)cc1Br,x,x,x,-18%,-9%,x
Cc1cc(=O)[nH]c(NN=Cc2c(Cl)cccc2Cl)n1,-23%,x,14%,-13%,-9%,u
COc1ccc(C2/C=C\CN(C(=O)c3ccccc3)[C@H](Cc3ccccc3)C(=O)N2Cc2ccc(F)cc2)cc1 (stereo not given in full),u,-1%,u,u,-25%,-63*
COc1ccccc1N1CCN(C(=O)CSc2ccccc2)CC1,-7%,1%,6%,-22%,x,114
CC(=O)N1CCN(Cc2nc3cc(NC(=O)Cn4nc(C)c5ccccc5c4=O)ccc3n2C)CC1,-3%,1%,20%,-11%,-1%,-1
Cc1cccc(OCC(=O)N2CCN(c3nnc(-c4ccccc4)c4ccccc34)CC2)c1,u,0%,u,x,x,-32
O=c1[nH]c2sccc2c2ccccc12,x,-8%,x,x,x,x
Cc1ccc(NC(=O)C2COc3ccccc3O2)cc1S(=O)(=O)N1CCCCC1 (stereo not given),u,x,11µM*,x,x,u
COCCn1ccc2c(OCC(=O)NCCc3ccccc3)cccc2c1=O,32%,x,10µM*,-14%,-13%,-4
O=C(COc1ccc([N+](=O)[O-])cc1)Nc1nc(-c2ccccn2)cs1,-11%,x,10µM*,u,5.6µM*,-71*
Cc1cccc(N2CCN(C(=O)c3cccc(-n4c(C)nc5cccnc54)c3)CC2)c1C,u,x,x,-29%,i,u
c1ccc(-c2cn(-c3ccccc3)c3[n+]2CCCS3)cc1,u,2%,-19%,-19%,-9%,-33
O=C(O)Cc1sc(Nc2ccccc2)nc1-c1ccc(Cl)cc1,63%,5%,17%,-3%,-5%,5
CC(NC(=O)CSc1nc2sc3c(c2c(=O)n1-c1ccccc1)CCCC3)c1ccccc1 (stereo not given),x,3%,1%,-10%,i,-81*
CCOc1cccc(C2C=C(c3ccc4c(c3)OCO4)NC(c3ccccc3Cl)N2)c1O (stereo not given),x,x,x,-7%,-1%,x
CN(CCc1ccccn1)Cc1ccc(Cl)c(Cl)c1,0%,u,11%,3%,-13%,-27
Cc1ccc(C(=O)N2CCOCC2)cc1S(=O)(=O)N1CCCCC1,-5%,x,x,-18%,i,35
COc1ccc(CNCc2cn(-c3cccc(F)c3)nc2-c2ccc(C)o2)cc1,-17%,-2%,10µM*,x,x,-26
O=C(CCCN1C(=O)/C(=C\c2cccs2)SC1=S)Nc1ccc(O)cc1C(=O)O,-23%,x,12%,x,x,-37
CC(C)(C)OC(=O)C1=CC[C@@H](c2ccc(Cl)c(Cl)c2)N(S(=O)(=O)c2ccc(F)cc2)[C@H]1c1cccc(F)c1,u,x,x,-1%,31%,-64*
O=C(c1ccco1)N1CCCC(N2CCN(c3cccc(C(F)(F)F)c3)CC2)C1 (stereo not given),-26%,x,22µM*,-26%,-13%,24
